Here are results for two sequences from publication PMC7862700, “An all-to-all approach to the identification of sequence-specific readers for epigenetic DNA modifications on cytosine”.

Common to all, as to test: DAPPL (digital affinity profiling via proximity ligation, sequencing); 10 mM Tris-HCl pH 7.5, 50 mM NaCl, 1 mM DTT, 4% glycerol, room temperature, 30 min; GST-TFs on glutathione beads, 16-mer random dsDNA library, 0.1% formaldehyde crosslink after washing; high values mean tight binding
Holding throughout (conditions): protein: recombinant; tags: N-terminal GST; dsDNA, one strand shown

The target in one assay is T1, FLI1 (Homo sapiens, UniProt Q01543 1-452).
T1 sequence: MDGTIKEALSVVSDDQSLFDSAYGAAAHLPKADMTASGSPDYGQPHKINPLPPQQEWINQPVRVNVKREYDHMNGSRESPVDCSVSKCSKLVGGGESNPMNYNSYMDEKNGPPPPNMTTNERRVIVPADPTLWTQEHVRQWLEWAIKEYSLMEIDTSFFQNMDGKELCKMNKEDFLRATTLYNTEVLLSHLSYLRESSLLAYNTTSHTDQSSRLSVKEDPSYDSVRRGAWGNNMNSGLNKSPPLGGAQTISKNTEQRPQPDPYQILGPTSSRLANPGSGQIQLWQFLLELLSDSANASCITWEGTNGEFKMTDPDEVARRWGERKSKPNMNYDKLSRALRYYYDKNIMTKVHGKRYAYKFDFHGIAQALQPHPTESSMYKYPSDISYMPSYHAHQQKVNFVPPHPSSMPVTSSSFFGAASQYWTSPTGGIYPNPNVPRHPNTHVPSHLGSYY
A digest of the protocol: (§1)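 Pools were built from human transcription factors expressed in yeast as GST fusions, captured on glutathione beads and DNA-barcoded, along with a tag-only sample. Incubation with 200 nmole of a 16-mer random double-stranded DNA library lasted 30 min at room temperature in Tris/NaCl/DTT/glycerol buffer, and was followed by washing, 0.1% formaldehyde crosslinking, proximity ligation, PCR amplification and Illumina NextSeq500 sequencing. Binding signal is the quotient of each hexamer's read frequency for a factor and its frequency for the tag-only sample.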

In the next assay the target is T2, GABPA (Homo sapiens, UniProt Q06546 1-454).
T2 sequence: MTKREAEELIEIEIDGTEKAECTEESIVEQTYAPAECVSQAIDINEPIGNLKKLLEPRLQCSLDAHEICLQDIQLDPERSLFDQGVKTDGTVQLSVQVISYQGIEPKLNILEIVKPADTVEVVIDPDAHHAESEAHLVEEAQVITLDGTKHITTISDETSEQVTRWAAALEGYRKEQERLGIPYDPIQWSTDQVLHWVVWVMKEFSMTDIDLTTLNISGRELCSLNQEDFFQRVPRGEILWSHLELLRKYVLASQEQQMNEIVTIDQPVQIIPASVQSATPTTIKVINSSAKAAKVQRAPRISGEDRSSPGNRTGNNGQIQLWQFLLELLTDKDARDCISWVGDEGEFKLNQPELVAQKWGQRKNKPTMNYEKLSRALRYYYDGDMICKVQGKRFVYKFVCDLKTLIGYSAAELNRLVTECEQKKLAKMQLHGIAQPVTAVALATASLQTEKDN
Put shortly:
as §1

For another assay, the target named is ELF1 (Homo sapiens, UniProt P32519 1-619). A digest of the protocol:
as §1

A further assay deals with T3, EHF (Homo sapiens, UniProt Q9NZC4 1-300).
T3 sequence: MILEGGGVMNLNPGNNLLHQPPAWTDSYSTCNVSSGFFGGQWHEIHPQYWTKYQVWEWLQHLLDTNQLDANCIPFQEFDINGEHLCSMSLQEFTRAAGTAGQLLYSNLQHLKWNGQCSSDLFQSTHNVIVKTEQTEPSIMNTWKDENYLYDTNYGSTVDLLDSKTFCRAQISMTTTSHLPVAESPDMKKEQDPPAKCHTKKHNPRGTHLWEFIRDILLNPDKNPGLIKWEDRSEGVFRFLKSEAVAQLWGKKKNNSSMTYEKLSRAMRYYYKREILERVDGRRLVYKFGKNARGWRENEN
Put shortly: as §1

Another assay concerns the target SPIB (Homo sapiens, UniProt Q01892 1-262). A digest of the protocol:
as §1

Another assay has as its target T4, ELK3 (Homo sapiens, UniProt P41970 1-407).
T4 sequence: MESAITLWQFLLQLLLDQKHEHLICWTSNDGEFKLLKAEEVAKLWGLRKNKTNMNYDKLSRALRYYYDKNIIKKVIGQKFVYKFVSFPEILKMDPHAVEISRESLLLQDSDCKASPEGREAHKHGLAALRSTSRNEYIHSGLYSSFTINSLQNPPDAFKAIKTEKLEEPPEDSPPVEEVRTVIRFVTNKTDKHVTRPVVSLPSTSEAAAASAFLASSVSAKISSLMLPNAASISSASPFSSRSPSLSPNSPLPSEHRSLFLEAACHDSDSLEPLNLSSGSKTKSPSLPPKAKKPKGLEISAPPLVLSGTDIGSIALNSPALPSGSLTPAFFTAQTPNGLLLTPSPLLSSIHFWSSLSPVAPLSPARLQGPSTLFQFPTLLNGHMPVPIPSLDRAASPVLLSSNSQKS
A digest of the protocol:
as §1

Another assay deals with ETV5 (Homo sapiens, UniProt P41161 1-510). Put shortly:
as §1

A further assay addresses T5, SPIC (Homo sapiens, UniProt Q8N5J4 1-248).
T5 sequence: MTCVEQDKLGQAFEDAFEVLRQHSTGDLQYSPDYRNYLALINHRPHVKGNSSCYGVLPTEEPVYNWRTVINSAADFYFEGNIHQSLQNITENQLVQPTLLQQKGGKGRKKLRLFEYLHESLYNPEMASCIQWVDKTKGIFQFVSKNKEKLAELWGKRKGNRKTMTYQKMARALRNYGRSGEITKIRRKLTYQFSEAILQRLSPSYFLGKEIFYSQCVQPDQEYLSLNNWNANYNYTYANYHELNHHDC
A digest of the protocol: as §1

Another assay addresses ELF4 (Homo sapiens, UniProt Q99607 1-663). A digest of the protocol: as §1
Another assay addresses T6, ERF (Homo sapiens, UniProt P50548 1-548).
T6 sequence: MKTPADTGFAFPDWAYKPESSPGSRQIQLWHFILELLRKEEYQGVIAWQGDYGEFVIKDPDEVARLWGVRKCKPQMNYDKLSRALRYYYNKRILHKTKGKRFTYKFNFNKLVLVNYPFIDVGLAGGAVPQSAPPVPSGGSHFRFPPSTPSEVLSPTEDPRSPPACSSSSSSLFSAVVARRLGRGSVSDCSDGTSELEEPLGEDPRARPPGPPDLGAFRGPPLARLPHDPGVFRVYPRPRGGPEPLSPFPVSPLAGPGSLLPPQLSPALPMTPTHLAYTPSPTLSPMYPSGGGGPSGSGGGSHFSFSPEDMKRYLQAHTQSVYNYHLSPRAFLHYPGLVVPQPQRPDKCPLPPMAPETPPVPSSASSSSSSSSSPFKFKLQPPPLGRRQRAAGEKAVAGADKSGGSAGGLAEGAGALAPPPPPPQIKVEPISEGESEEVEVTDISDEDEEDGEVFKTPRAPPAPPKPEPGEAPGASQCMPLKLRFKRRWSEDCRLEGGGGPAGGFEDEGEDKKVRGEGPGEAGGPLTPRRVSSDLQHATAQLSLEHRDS
Put shortly:
as §1

Another assay deals with T7, ETS2 (Homo sapiens, UniProt P15036 1-469).
T7 sequence: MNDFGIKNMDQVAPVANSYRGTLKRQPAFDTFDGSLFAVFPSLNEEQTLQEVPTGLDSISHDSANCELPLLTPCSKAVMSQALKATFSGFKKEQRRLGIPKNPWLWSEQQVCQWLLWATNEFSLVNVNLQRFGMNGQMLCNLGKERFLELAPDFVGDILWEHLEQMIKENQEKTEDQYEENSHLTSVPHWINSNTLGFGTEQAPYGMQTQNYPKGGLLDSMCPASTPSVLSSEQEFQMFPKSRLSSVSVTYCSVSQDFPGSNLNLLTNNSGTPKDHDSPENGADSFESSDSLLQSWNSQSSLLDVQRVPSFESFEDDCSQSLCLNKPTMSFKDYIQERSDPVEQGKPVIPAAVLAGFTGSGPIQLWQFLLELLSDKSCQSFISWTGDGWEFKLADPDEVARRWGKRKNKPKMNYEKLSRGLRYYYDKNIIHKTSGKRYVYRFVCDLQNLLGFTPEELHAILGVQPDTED
Put shortly:
as §1

For the next assay, the target named is T8, ELF5 (Homo sapiens, UniProt Q9UKW6-2 1-255).
T8 sequence: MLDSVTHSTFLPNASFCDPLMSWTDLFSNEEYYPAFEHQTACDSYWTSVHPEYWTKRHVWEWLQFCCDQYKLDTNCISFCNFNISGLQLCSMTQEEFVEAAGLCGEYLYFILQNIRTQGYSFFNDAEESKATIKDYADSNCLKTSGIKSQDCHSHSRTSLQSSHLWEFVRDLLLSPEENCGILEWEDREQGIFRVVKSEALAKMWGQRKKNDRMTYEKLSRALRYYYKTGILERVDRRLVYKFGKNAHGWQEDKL
A digest of the protocol: as §1

In the next assay the target is ETV6 (Homo sapiens, UniProt P41212 1-452). A digest of the protocol:
as §1

The target of the next assay is SPI1 (Homo sapiens, UniProt P17947 1-270). A digest of the protocol:
as §1

Sequence of ETV5 (P41161 whole entry): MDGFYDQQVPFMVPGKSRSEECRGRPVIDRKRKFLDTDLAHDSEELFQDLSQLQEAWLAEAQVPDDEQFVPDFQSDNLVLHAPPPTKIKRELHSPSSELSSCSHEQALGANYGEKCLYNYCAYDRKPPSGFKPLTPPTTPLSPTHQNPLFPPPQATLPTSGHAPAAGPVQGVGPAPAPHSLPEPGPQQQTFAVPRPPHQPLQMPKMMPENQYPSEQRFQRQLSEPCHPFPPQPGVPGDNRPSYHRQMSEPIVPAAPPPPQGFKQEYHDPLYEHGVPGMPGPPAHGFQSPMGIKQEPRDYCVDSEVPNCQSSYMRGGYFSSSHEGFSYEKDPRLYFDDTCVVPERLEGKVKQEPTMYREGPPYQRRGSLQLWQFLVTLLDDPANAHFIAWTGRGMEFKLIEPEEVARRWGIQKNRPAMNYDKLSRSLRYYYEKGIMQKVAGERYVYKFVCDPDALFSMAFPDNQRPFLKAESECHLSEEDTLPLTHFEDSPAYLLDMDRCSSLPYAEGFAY
Sequence of SPIB (Q01892 whole entry): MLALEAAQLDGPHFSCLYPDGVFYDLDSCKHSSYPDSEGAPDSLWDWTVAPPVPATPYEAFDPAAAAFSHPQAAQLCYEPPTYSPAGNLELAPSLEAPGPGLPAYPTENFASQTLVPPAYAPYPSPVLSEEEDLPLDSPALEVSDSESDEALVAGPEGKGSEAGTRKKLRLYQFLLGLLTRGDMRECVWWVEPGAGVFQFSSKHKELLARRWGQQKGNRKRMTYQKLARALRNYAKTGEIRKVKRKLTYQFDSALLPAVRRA
Sequence of ELF1 (P32519 whole entry): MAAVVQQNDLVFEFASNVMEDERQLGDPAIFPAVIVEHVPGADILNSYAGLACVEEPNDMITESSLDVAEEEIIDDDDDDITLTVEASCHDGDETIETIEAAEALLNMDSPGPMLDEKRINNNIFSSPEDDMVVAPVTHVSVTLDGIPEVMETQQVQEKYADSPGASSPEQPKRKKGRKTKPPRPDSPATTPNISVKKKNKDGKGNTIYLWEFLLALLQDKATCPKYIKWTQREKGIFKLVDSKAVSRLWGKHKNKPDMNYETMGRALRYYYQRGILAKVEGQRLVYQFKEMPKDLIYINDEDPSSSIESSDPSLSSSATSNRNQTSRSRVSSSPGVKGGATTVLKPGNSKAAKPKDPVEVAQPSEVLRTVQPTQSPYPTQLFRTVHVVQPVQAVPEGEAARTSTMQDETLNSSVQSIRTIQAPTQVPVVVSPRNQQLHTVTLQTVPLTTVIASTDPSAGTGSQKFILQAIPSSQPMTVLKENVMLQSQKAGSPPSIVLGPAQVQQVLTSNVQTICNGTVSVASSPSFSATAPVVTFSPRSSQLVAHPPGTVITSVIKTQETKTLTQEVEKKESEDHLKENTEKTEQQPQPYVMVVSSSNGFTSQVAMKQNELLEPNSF
Sequence of ELF4 (Q99607 whole entry): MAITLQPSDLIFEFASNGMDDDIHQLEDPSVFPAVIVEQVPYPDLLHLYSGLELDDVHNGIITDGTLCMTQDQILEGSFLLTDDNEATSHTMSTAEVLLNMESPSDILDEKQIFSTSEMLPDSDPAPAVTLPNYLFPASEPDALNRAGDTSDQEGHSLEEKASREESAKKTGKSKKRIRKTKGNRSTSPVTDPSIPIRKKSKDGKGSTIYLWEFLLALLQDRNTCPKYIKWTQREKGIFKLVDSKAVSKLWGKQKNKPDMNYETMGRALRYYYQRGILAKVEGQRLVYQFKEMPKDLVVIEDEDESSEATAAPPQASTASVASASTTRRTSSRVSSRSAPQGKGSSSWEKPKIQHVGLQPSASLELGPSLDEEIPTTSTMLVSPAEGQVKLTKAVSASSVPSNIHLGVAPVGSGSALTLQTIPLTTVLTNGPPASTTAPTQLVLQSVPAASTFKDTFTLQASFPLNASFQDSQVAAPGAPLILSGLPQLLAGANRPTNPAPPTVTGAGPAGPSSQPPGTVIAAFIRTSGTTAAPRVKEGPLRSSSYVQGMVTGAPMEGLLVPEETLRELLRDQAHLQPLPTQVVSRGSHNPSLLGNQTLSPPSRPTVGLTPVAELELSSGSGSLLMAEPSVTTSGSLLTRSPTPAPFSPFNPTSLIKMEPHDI
Sequence of ETV6 (P41212 whole entry): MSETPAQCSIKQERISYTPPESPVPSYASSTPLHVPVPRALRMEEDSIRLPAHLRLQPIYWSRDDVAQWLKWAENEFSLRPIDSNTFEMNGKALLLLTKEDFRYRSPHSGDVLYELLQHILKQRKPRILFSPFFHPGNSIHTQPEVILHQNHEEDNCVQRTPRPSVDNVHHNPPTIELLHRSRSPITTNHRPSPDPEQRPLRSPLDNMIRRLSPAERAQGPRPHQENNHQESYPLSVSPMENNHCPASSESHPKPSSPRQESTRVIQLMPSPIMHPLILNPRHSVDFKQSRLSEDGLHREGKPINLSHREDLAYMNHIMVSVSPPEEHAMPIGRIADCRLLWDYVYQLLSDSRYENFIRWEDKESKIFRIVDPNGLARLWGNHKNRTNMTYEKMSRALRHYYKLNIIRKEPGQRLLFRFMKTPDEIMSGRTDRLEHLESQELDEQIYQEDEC

As for ACATAG, the binding signal with FLI1 was 1.12 fold enrichment (6-mer frequency, TF over GST control); with GABPA it was 1.03 fold enrichment (6-mer frequency, TF over GST control); with ELF1, 1.07 fold enrichment (6-mer frequency, TF over GST control); with EHF, 1.07 fold enrichment (6-mer frequency, TF over GST control); with SPIB, 1.01 fold enrichment (6-mer frequency, TF over GST control); with ELK3 it was 1.07 fold enrichment (6-mer frequency, TF over GST control). In addition, the binding signal with ETV5 is 1.08 fold enrichment (6-mer frequency, TF over GST control); with SPIC, 1.02 fold enrichment (6-mer frequency, TF over GST control); in the assay with ELF4, 1.04 fold enrichment (6-mer frequency, TF over GST control); in the assay with ERF it was 1.11 fold enrichment (6-mer frequency, TF over GST control); in the assay with ETS2 it was 1.05 fold enrichment (6-mer frequency, TF over GST control); with ELF5, 1.02 fold enrichment (6-mer frequency, TF over GST control). For the same sequence, the binding signal in the assay with ETV6 is 1.07 fold enrichment (6-mer frequency, TF over GST control).
For the sequence TTGGCG, the binding signal with FLI1 was 1.07 fold enrichment (6-mer frequency, TF over GST control); in the assay with GABPA it was 1.02 fold enrichment (6-mer frequency, TF over GST control); with SPI1, 1.05 fold enrichment (6-mer frequency, TF over GST control); with SPIB, 1.13 fold enrichment (6-mer frequency, TF over GST control); in the assay with ETV5 it was 1.02 fold enrichment (6-mer frequency, TF over GST control); in the assay with SPIC, 1.09 fold enrichment (6-mer frequency, TF over GST control). For the same sequence, the binding signal in the assay with ERF was 1.01 fold enrichment (6-mer frequency, TF over GST control).
